According to the supplement of paper PMC10646978:
± gives the standard deviation.

How the values were obtained:
Conditions in all cases: modulator concentration 10 µM
[1] = tested on: RAW-Dual (murine macrophage reporter line); experiment: NF-kB reporter (SEAP) activity fold change vs agonist alone; higher = enhanced NF-kB activity
How it was run: (§1)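 Compound reached 10 μM final in each well by pin transfer, onto RAW-Dual murine macrophage reporter cells seeded at 50 000 per well in 384-well plates. After 1 hour at 37 °C, the cells were stimulated overnight with a PRR agonist. SEAP in the supernatant was read with QUANTI-Blue at 620 nm absorbance for NF-κB, and Lucia luciferase was read with QUANTI-Luc luminescence for IRF. Each signal was turned into fold change against the mean agonist-only control on the same plate, and two replicate plates were averaged with propagated errors.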

[2] = tested on: RAW-Dual (murine macrophage reporter line); experiment: IRF reporter (Lucia luciferase) activity fold change vs agonist alone; higher = enhanced IRF activity
How it was run: as §1

[3] = tested on: RAW-Dual (murine macrophage reporter line); experiment: viability score (confluency relative to resting cells, overnight) (fraction); higher = more viable, active = viable (0.7 or more)
How it was run: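 RAW-Dual macrophages in 384-well plates were treated overnight with compound at 10 μM final. IncuCyte imaging recorded confluency, and IncuCyte software built two confluency masks across every imaged well. The viability score expresses confluency relative to resting cells and was judged against a cutoff, which a compound met only if both masks exceeded 70% of resting cells.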

[4] = agonist: CpG ODN 1826 0.5 ug/mL

Row | Structure (SMILES) | NF-kB reporter [1, 4] | NF-kB reporter ([1]; agonist: LPS 0.1 ug/mL) | NF-kB reporter ([1]; agonist: MPLA […]) | IRF reporter ([2]; agonist: 3'3'-cGAMP 10 ug/mL) | IRF reporter ([2]; agonist: LPS 0.1 ug/mL) | IRF reporter ([2]; agonist: MPLA […]) | viability score [3]
1 | CCC1(CC)Cc2ccccc2C(CC(=O)N2CCOCC2)=N1.O=S(=O)(O)O | 0.627 ± 0.058 | 1.13 ± 0.072 | 1.16 ± 0.096 | 0.601 ± 0.044 | 0.964 ± 0.074 | 1.16 ± 0.21 | 0.829 (active)
2 | CCCCc1nc(Cl)c(CO)n1Cc1ccc(-c2ccccc2-c2nnn[nH]2)cc1 [Prestw-1433] | 1.2 ± 0.29 | 1.08 ± 0.054 | 1.02 ± 0.065 | 0.944 ± 0.034 | 1.29 ± 0.14 | 1.32 ± 0.19 | 1 (active)
3 | c1ccc(CCn2c3ccccc3c3nnc(SCCN4CCCCC4)nc32)cc1 | 0.232 ± 0.018 | 1.05 ± 0.061 | 1.02 ± 0.061 | 0.81 ± 0.075 | 1.57 ± 0.17 | 1.57 ± 0.11 | 1.01 (active)
4 | COc1ccc(C2Sc3ccccc3N(CCN(C)C)C(=O)C2OC(C)=O)cc1.Cl (stereo not drawn) | 1.01 ± 0.29 | 1 ± 0.05 | 1.08 ± 0.092 | 0.966 ± 0.033 | 1.15 ± 0.15 | 1.2 ± 0.12 | 0.992 (active)
5 | O=C(O)CCc1nc(-c2ccccc2)c(-c2ccccc2)o1 | 1.05 ± 0.079 | 0.998 ± 0.066 | 1.03 ± 0.023 | 0.931 ± 0.055 | 0.976 ± 0.12 | 1.03 ± 0.15 | 0.991 (active)
6 | Cc1ccccc1-c1noc(-c2cc3ccccc3oc2=O)n1 | 0.911 ± 0.25 | 0.936 ± 0.077 | 0.917 ± 0.07 | 1 ± 0.027 | 1.08 ± 0.11 | 1.21 ± 0.12 | 0.996 (active)
7 | CCOc1ccccc1OCCCCOc1cccc(C)c1C | 0.984 ± 0.1 | 1.03 ± 0.11 | 0.982 ± 0.061 | 1 ± 0.14 | 1.08 ± 0.13 | 1.1 ± 0.27 | 1 (active)
8 | CC(C)(C)c1nc(-c2cccc(NS(=O)(=O)c3c(F)cccc3F)c2F)c(-c2ccnc(N)n2)s1 | 2.41 ± 0.12 | 1.77 ± 0.14 | 2.36 ± 0.1 | 0.67 ± 0.079 | 0.818 ± 0.071 | 1.1 ± 0.2 | 0.763 (active)
9 | O=C(Nc1ccc(F)cc1)c1ccccc1Br | 1.06 ± 0.092 | 1.06 ± 0.069 | 1 ± 0.065 | 0.73 ± 0.055 | 1.06 ± 0.065 | 1.04 ± 0.22 | 0.979 (active)
10 | CC(C)NCC(O)COCCOc1ccc(C(C)(C)C)cc1.Cl (stereo not drawn) | 0.593 ± 0.039 | 1.06 ± 0.079 | 1.13 ± 0.079 | 0.569 ± 0.034 | 1.31 ± 0.14 | 1.57 ± 0.37 | 0.934 (active)
11 | O=C(Nc1ccc(S(=O)(=O)N2CCOCC2)cc1)c1ccc(Br)s1 | 1.14 ± 0.13 | 1.02 ± 0.092 | 1.01 ± 0.029 | 0.521 ± 0.021 | 1.05 ± 0.065 | 1.12 ± 0.12 | 0.995 (active)
12 | COc1ccc2c(Cl)c(C(=O)N3CCc4ccccc4C3)sc2c1 | 0.875 ± 0.13 | 0.87 ± 0.052 | 1.81 ± 0.77 | 0.845 ± 0.05 | 1.38 ± 0.095 | 1.48 ± 0.13 | 1.01 (active)
13 | COc1cc2c(cc1OC)C(=O)C(CC1CCN(Cc3ccccc3)CC1)C2.Cl (stereo not drawn) | 0.127 ± 0.011 | 0.947 ± 0.072 | 1.46 ± 0.14 | 0.791 ± 0.067 | 1.15 ± 0.25 | 1.29 ± 0.22 | 0.959 (active)
14 | O=C(CSC1CCCCC1)Nc1ccc(Br)cc1 | 1 ± 0.33 | 0.949 ± 0.07 | 1.1 ± 0.07 | 0.671 ± 0.022 | 1.06 ± 0.12 | 1.12 ± 0.14 | 0.962 (active)
